Data: PubChem BioAssay
Values joined by “and” are separate entries in the source; they are usually repeats but may differ in a detail not shown here. Identical values can stand only once. For part of these data: Entries with a potency or affinity are not part of this list. Active and inactive are the calls of the source. Cut-off read from the data, not from the text of the source, unless noted: active = parasite load remaining mostly below about 12% (no sharp cut-off); inactive = mostly above about 10%. Bridge positions count the residues as written; N and C are the ends. Square brackets hold non-standard residues; d marks the D form. Peptide text beside a SMILES is read from it. * marks the point of attachment. ξ: configuration not given here. ξDab(CH2SO3H) = NC(CCNCS(=O)(=O)O)C(=O)O; Heptanoyl(6-Me) = CC(C)CCCCC(=O)*; Dab = NCC[CH](N)C(=O)O

How the values were obtained:
[1] = polyglutamine-triggered caspase-3 activation inhibitors, cell-based (AID 1583); details: polyglutamine-induced caspase-3 activation, cell assay; stronger effect = higher value;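 tested at 10 µM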
[2] = suppressors of polyQ aggregation in yeast, 75Q-TubU reporter (AID 1593); details: Yeast 75Q polyglutamine aggregation reporter
[3] = rescue of polyQ-huntingtin neuronal dysfunction in worms, whole organism, C. elegans mechanosensory neurons, N-terminal huntingtin (AID 1599); details: touch response, stronger effect = higher value
[4] = inhibitors of mitochondrial cytochrome c release, biochemical, purified mitochondria (AID 1603); details: stronger effect = lower value;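 note: mouse liver mitochondria challenged with calcium chloride; signal normalized to the plate average as 100%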
[5] = inhibitors of polyQ protein aggregation (AID 1604); details: polyglutamine-induced protein aggregation inhibition assay; stronger effect = higher value; tested at 2.5 µM
[6] = enhancers of glutamate uptake in motor neurons, MN-1 cell line (AID 1612); details: MN-1 motor neuron cells, stronger effect = higher value;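 note: tested at 1 µM final; 0% = mean of DMSO vehicle wells on each plate; positive means more glutamate uptake than control and negative means less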
[7] = reducers of polyQ inclusions in PC12 cells, cell-based, NGF-treated PC12, GFPQ80 (AID 1614); details: PC12 NGF-treated GFP-polyQ80 inclusion reduction;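 note: lower means fewer inclusions and 0 means no inclusions at all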
[8] = suppressors of polyglutamine aggregation in yeast, 75Q-TubH (AID 1616); details: S. cerevisiae 75Q-TubH polyglutamine aggregation suppression; stronger effect = higher value
[9] = liver-stage malaria parasite growth inhibition, primary screen, cell-based, HepG2, luciferase luminescence, HepG2 viability (AID 624349);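 note: 100% = mean of DMSO negative control wells on the same plate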; details: P. berghei liver stage in HepG2, luciferase luminescence, concentration not given here; parasite load remaining: stronger effect = lower value; viability: measured here: HepG2 viability without parasites
[10] = differential killing of epithelial or mesenchymal cells, primary screen, imaging, PC-3E GFP, TEM4-18 mCherry, co-culture (AID 1345086;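 active = compounds killing one labelled cell type while sparing the other, by normalised counts and ratio limits, not self-fluorescent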;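 for all read-outs here: cells exposed to compound for 72 h before imaging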;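 for red/green cell ratio (normalised): normalised mesenchymal count divided by normalised epithelial count so high means epithelial killing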); details: imaging cell counts, at 1 µM; for red/green cell ratio (normalised): actives lie on both sides, counts scaled to control wells, 1 = unselective
[11] = sensitizers of A549 cells to miR-34 induction, primary screen, imaging, A549 dox-inducible miR-34, nuclei and caspase counts (AID 1347080;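 active = compounds whose cell count with miR-34 switched on is under 0.7 times the count with it off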); details: A549 miR-34 inducible, Hoechst nuclei count, 48 h
[12] = tested on: Hepatitis C virus NS3 helicase; experiment: HCV NS3 helicase inhibitors, primary screen, biochemical, fluorescence polarization, LOPAC1280 library (AID 687035; in the data active = inhibition above about 37%); details: Purified HCV NS3 helicase, Cy5-dT15 ssDNA binding fluorescence polarization; stronger effect = higher value; concentration not given here
[13] = Cy5 fluorescence quenching or enhancement artefacts, artefact control for HCV NS3 helicase inhibitor project, biochemical, LOPAC1280 (AID 687037; call rule not given here); details: Cy5-DNA-NS3h complex fluorescence interference counterscreen
[14] = measured here: epithelial PC-3E GFP cell survival
[15] = measured here: mesenchymal TEM4-18 mCherry cell survival
[16] = stronger effect = lower value, cell number ratio, induced over uninduced
[17] = measured here: relative caspase fold change +Dox/-Dox
[18] = measured here: total cells with miR-34 induction, stronger effect = lower value
[19] = measured here: total cells without miR-34 induction

Structure (SMILES)	inhibition [1]	score [2]	rescue above control [3]	cytochrome c release ratio [4]	inhibition of aggregation [5]	glutamate uptake change [6]	inclusion score [7]	aggregation suppression score [8]	parasite load remaining [9]	viability [9]	red/green cell ratio (normalised) [10]	normalised cell number [10, 14]	normalised cell number [10, 15]	fold change [11, 16]	fold change [11, 17]	cell count [11, 18]	cell count [11, 19]	inhibition [12]	fluorescence ratio (interference) [13]
CC(=O)OCC(=O)[C@H]1CCC2C3CCC4=CC(=O)CC[C@]4(C)C3CC[C@@]21C (stereo partly drawn)	-3.1%	0.92	-2.35	1.07	63.5%	23%	2.5	0.669	44.3% (inactive)	97.7%	1.09 (inactive)	1.34	1.47	0.848 (inactive)	2.3	9410	11100		
Cc1onc(-c2ccccc2)c1C(=O)NC1C(=O)N2[C@@H]1SC(C)(C)[C@@H]2C(=O)O (stereo partly drawn)	7.8%	1.09	17.4	0.85	-11.1%	-21.8%	2	1.34	86.3% (inactive) and 60.5% (inactive)	72.2% and 86.2%	0.97 (inactive)	1.16	1.12	0.832 (inactive)	1.09	11300	13500		
Nc1ccn(C2O[C@H](CO)[C@@H](O)[C@@H]2O)c(=O)n1 (stereo partly drawn)	26%	1.28	1.26	1.03	77.5%	-13.5%		1.27	129% (inactive) and 95.7% (inactive)	74% and 95.8%	1.61 (inactive)	0.27	0.43	0.952 (inactive)	1.13	1930	2030		
CCCCCCCCCCCCC[N+](C)(C)Cc1ccccc1	73.1%	-0.05	0	5.81	25%	18.1%		-0.017	85.2% (inactive) and -0.62% (inactive)	75.6% and 58.8%	0.62 (inactive)	0.83	0.51	0.898 (inactive)	1.61	74.5	83		
CO[C@H]1/C=C/O[C@@]2(C)Oc3c(C)c(O)c4c(O)c(c(C=NN5CCN(C)CC5)c(O)c4c3C2=O)NC(=O)/C(C)=C\C=C\C(C)[C@H](O)[C@@H](C)[C@@H](O)[C@@H](C)[C@@H](OC(C)=O)[C@@H]1C (stereo partly drawn)	-10.8%	1.2	1.38	0.69	83.1%	-15.2%	2	0.812	73.9% (inactive) and 34.2% (inactive)	73.4% and 91.2%	1.06 (inactive)	0.87	0.91	0.892 (inactive)	3.2	11300	12700		
CCCCC(=O)O[C@H]1CCC2C3CCc4cc(O)ccc4C3CC[C@@]21C (stereo partly drawn)	15.8%	-2.02	17.4	1.02	26.4%	19.7%		0.271	83% (inactive) and 44.1% (inactive)	74.5% and 87.8%	0.95 (inactive)	0.89	0.84	0.938 (inactive)	1.71	10200	10900		
CN(C)CCCO[C@H]1[C@@H](C(O)CO)OC2OC(C)(C)O[C@@H]21 (stereo partly drawn)	13.5%	1.28	-9.95	1.02	85.9%	-4%	2	1.2	121% (inactive) and 48% (inactive)	87.2% and 101%	0.97 (inactive)	0.98	0.95	0.948 (inactive)	2.91	12000	12700		
CC(=O)[C@H]1CCC2C3C[C@H](C)C4=CC(=O)CC[C@]4(C)C3[C@@H](O)C[C@@]21C (stereo partly drawn)	-9.54%	0.84	5.72	0.58	53.9%	24.3%		0.683	75.8% (inactive) and 64.6% (inactive)	70.5% and 91.2%	1.01 (inactive)	1.12	1.13	0.946 (inactive)	2.37	8730	9220		
NC(N)=N/N=C\c1c(Cl)cccc1Cl	-8.15%	1.22	-12.2	1.41	61%	33.9%	2	0.91	56% (inactive) and 40.7% (inactive)	69.3% and 86.4%	1.13 (inactive)	1.05	1.18	0.816 (inactive)	0.826	8780	10800	0% (inactive)	1 (inactive)
CC1(C)C2CC[C@]3(C)C(C(=O)C=C4[C@@H]5C[C@@](C)(C(=O)O)CC[C@]5(C)CC[C@]43C)[C@@]2(C)CC[C@@H]1OC(=O)CCC(=O)O (stereo partly drawn)	59.3%	2.57	-3.48	3.47	66.7%	-2.75%		1.68	124% (inactive) and 24.9% (inactive)	99.6% and 85.2%	0.99 (inactive)	1.01	1	0.887 (inactive)	2.9	10800	12200		
CCC(C)C1NC(=O)C(CCNCS(=O)(=O)O)NC(=O)C(NC(=O)C(CCNCS(=O)(=O)O)NC(=O)C(NC(=O)C(CCNCS(=O)(=O)O)NC(=O)CCCCC(C)C)C(C)O)CCNC(=O)C(C(C)O)NC(=O)C(CCNCS(=O)(=O)O)NC(=O)C(CCNCS(=O)(=O)O)NC(=O)C(C(C)CC)NC1=O (stereo not drawn) ({Heptanoyl(6-Me)}-[ξDab(CH2SO3H)]T[ξDab(CH2SO3H)][Dab][ξDab(CH2SO3H)]II[ξDab(CH2SO3H)][ξDab(CH2SO3H)]T; lactam 4-C; configuration not given here)	16.7%	0.3	0	1.4	59.3%	-9.16%		0.253	124% (inactive) and 57.4% (inactive)	68.9% and 92.3%	1.41 (inactive)	1.02	1.44	0.942 (inactive)	0.679	11200	11900		
